Only a selection was taken, and hits are over-represented in it overall.
TTR transcr act: activators of transthyretin transcription | SH-SY5Y TTR promoter Gaussia luciferase, luminescence; 100% = recombinant luciferase protein wells | activation, % at 16.7 µM | actives 1.3% (n = 92,000);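 active = activation above the mean of all tested compounds plus 3 SD, cut at about 9.5% in these data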;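 note: cells exposed to compounds for one day before reading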
HuH7 TTR inh: HuH7 TTR transcription inhibition, counter-screen. AID 1117279. actives 4% (n = 1,100). HuH7 TTR promoter-Gaussia luciferase reporter, luminescence. inhibition, % at 16.7 µM. shares compounds with TTR transcr act;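 active = average inhibition above the solvent-only control wells' mean plus 3 SD, cut at about 15% in these data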;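 note: inhibitors lower well luminescence so higher value means more inhibition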
TTR act confirm: human TTR transcription activation, confirmation | shares compounds with TTR transcr act | SHSY5Y TTR promoter Gaussia luciferase, luminescence; 100% = purified Lucia enzyme wells, no cells | activation, % at 16.7 µM | 1,100 tested, under 10 active | AID 1117280;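 active = mean activation above a set limit taken from the earlier primary screen, cut at about 11% in these data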
A number is an active result.

COc1ccc(/C=N/NC(=O)C(N)=O)c(OC)c1OC was read as TTR transcr act 12.9, HuH7 TTR inh inactive and TTR act confirm inactive.
For Cc1noc(C)c1COC(=O)c1cc(=O)[nH]c2ccccc12 the results were TTR transcr act 31, HuH7 TTR inh inactive and TTR act confirm inactive.
CCN1CCCCC(NC(=O)c2ccccc2OC)C1=O (stereo not drawn) was read as TTR transcr act inactive.
Screening Cc1ccc(Nc2c3c(nc4ncnn24)CCC3)cc1 returned TTR transcr act 19.6, HuH7 TTR inh 23.6 and TTR act confirm inactive.
Screening C[C@H]1[C@@H](NS(=O)(=O)c2ccccc2[N+](=O)[O-])CC[C@@]23CCCN2C(=O)CCC[C@@H]13 returned TTR transcr act inactive.
For COc1ccc(-c2cnc(NCc3cc4c(cc3[N+](=O)[O-])OCO4)n2C)cc1 the results were TTR transcr act inactive.
Screening Cc1c(S(=O)(=O)c2ccccn2)c(N)n(Cc2cccc(Cl)c2)c1C returned TTR transcr act inactive.
`CN(C)C(=S)NC(=O)C12CC3CC(C)(CC(C)(C3)C1)C2` gave TTR transcr act inactive.
For COc1ccc(C(=O)N[C@H]2CC[C@@]34CCCN3C(=O)CCC[C@H]4[C@H]2C)cc1 the results were TTR transcr act inactive.
`O=C1C(=O)N(Cc2ccc(-c3ccc(F)nc3)cc2)c2ccc(OC(F)(F)F)cc21` gave TTR transcr act inactive.
Cc1ccc(CC(=O)NC2CCCc3ccccc32)cc1C (stereo not drawn) was read as TTR transcr act inactive.
Screening CCS(=O)(=O)C(=C1Nc2ccccc2N1)S(=O)(=O)CC returned TTR transcr act 21, HuH7 TTR inh inactive and TTR act confirm inactive.
Screening Nc1c(C(=O)NCC2CCCO2)c2nc3ccccc3nc2n1-c1ccccc1 (stereo not drawn) returned TTR transcr act 11, HuH7 TTR inh inactive and TTR act confirm inactive.
Screening CC(C)C[C@H]1CNC(=S)N1C[C@H]1CCCN1C[C@H](CC(C)C)N1C[C@H](Cc2ccc(O)cc2)N(CC2CCCCCC2)C1=S returned TTR transcr act 25, HuH7 TTR inh inactive and TTR act confirm inactive.
`C=CCOC(=O)C1C(=O)CC(C)(O)C(C(=O)OCC=C)C1c1ccc(N(C)C)cc1` (stereo not drawn) gave TTR transcr act 24.9, HuH7 TTR inh inactive and TTR act confirm inactive.
For CCOC(=O)C1=C[C@@H](C(C)C)N(S(=O)(=O)c2ccc([N+](=O)[O-])cc2)[C@H]1c1ccccc1 the results were TTR transcr act inactive.
Screening COc1ccc2[nH]c3c(c2c1)CCN[C@]31C(=O)N(c2ccccc2)c2ccccc21 returned TTR transcr act inactive.
Screening Nc1nc2ncccc2cc1C(=O)C1=C(c2ccccc2)Cc2ccccc21 returned TTR transcr act inactive.
For Clc1cccc(CNC2CCC23CCCCC3)c1 (stereo not drawn) the results were TTR transcr act inactive.
Screening C#CCN1CC(N(C)CCOC(=O)c2ccc(C(C)(C)C)cc2)CS1(=O)=O (stereo not drawn) returned TTR transcr act inactive.
COC(=O)c1cccc(Cn2ccc3ccc(-c4ccc5ccn(C(=O)c6ccccc6)c5c4)cc32)c1 was read as TTR transcr act inactive.
COc1ccc(C(=O)N/N=C/c2ccc(OC(=O)c3cccc4ccccc34)c([N+](=O)[O-])c2)cc1 was read as TTR transcr act inactive.
O=S1(=O)c2c(cccc2N2CC[C@H](O)C2)OCCCN1C1CC1 was read as TTR transcr act inactive.
`Cc1ccc(-c2nc3ccccc3nc2-c2ccccc2)cc1` gave TTR transcr act inactive.
For CCOC(=O)Cc1csc(Nc2ccc(Cl)cc2)n1 the results were TTR transcr act inactive.
For NC(=O)C12NC(Cc3ccccc31)c1ccccc12 (stereo not drawn) the results were TTR transcr act inactive.
`Cc1cn([C@H]2C[C@H](O)[C@@H](CNCc3ccc(N4CCN(C)CC4)cc3F)O2)c(=O)[nH]c1=O` gave TTR transcr act inactive.
Screening O=C(NNC(=O)c1cc(Cl)ccc1O)c1cccs1 returned TTR transcr act inactive.
For Cc1ccccc1-n1c(SCC(=O)Nc2ccccc2)nc2nc3c(cc2c1=O)CCCC3 the results were TTR transcr act 13, HuH7 TTR inh inactive and TTR act confirm inactive.
For CCS(=O)(=O)Nc1ccc2c(c1)C(=O)N(C)[C@@H]1CC[C@H](CC(=O)NCCCN3CCOCC3)O[C@H]1CO2 the results were TTR transcr act inactive.
Screening COc1ccccc1NC(=O)Cc1csc(NC(=O)c2ccccc2)n1 returned TTR transcr act inactive.
`CCCCn1nnnc1C1c2ccccc2OCC(=O)N1Cc1ccc2c(c1)OCO2` (stereo not drawn) gave TTR transcr act inactive.
O=C(COC(=O)/C=C/c1ccc(F)cc1)NC1CCCCCC1 was read as TTR transcr act 10.0, HuH7 TTR inh inactive and TTR act confirm inactive.
For O=C(CN1C(=O)N/C(=C\c2ccccc2OCc2ccc(C(=O)O)cc2)C1=O)Nc1ccc(F)cc1 the results were TTR transcr act inactive.
For CCOC(=O)[C@H]1[C@H]2COc3ccc(Br)cc3[C@@H]2N2C(=O)N(c3ccc(F)cc3)C(=O)[C@@]12C the results were TTR transcr act inactive.
For Cc1ccc(-c2cc(-c3ccccc3)nc(NN)n2)cc1 the results were TTR transcr act inactive.
For Nc1[nH]c(C(=O)c2ccccc2)c(-c2cccc3ccccc23)c1C(=O)c1c(-c2ccccc2)[nH]c2ccccc12 the results were TTR transcr act inactive.
For CC(=O)N(C)c1cccc([N+](=O)[O-])c1 the results were TTR transcr act inactive.
For COc1cccc(Cn2cc(COC(=O)N3CCOCC3)nn2)c1 the results were TTR transcr act inactive.
`CC(C)CCNC(=O)[C@H]1COC(O)([C@H](Cc2ccccc2)NC(=O)[C@@H](NC(=O)OCc2ccccc2)C(C)C)CN1C` (stereo partly drawn) gave TTR transcr act inactive.
For CC(C)=CCN1CCN(Cc2ccoc2)CC1CCO (stereo not drawn) the results were TTR transcr act inactive.
`Cc1cccc(C(=O)N(Cc2nc3ccccc3c(=O)[nH]2)C2CCCC2)c1` gave TTR transcr act inactive.
For O=C(COCc1nc2ccccc2c(=O)[nH]1)NCC1CCCCC1 the results were TTR transcr act 12.9, HuH7 TTR inh inactive and TTR act confirm inactive.
Screening O=C(CN(C(=O)CNS(=O)(=O)c1ccc(F)cc1)c1cccc(F)c1)NCC1CCCO1 (stereo not drawn) returned TTR transcr act inactive.
`COc1ccc(CCNC(=O)Nc2ccc3c(c2)[C@@]2(CC(=O)N(CC(C)C)C2c2ccccc2)C(=O)N3C)cc1OC` (stereo partly drawn) gave TTR transcr act inactive.
Cn1nnnc1NCc1cccc(Cl)c1 was read as TTR transcr act inactive.
Screening CCCCOc1ccc(C(=O)n2ccc3ccc(-c4ccc5ccn(Cc6cccc(C(=O)OC)c6)c5c4)cc32)cc1 returned TTR transcr act inactive.
Screening O=C(COc1ccccc1)Nc1ccc(-c2nnc(-c3ccco3)o2)cc1 returned TTR transcr act 19.1, HuH7 TTR inh inactive and TTR act confirm inactive.
Screening C[C@@H]1CCN(C2CC2)S(=O)(=O)c2c(cccc2N2CCC[C@H]2CO)O1 returned TTR transcr act inactive.
Screening CCNC(=O)Cc1ccc(Br)cc1 returned TTR transcr act inactive.
CCOC(=O)N1CCN(C(=O)C[C@H]2C(=O)N(Cc3ccc(OC)cc3)C3=CCCC[C@@]32C(=O)OCC)CC1 was read as TTR transcr act inactive.
COC(=O)[C@H](Cc1ccccc1)N1CC=CS1(=O)=O was read as TTR transcr act inactive.

Screens (PubChem BioAssay)
